From PubChem BioAssay AID686979 (National Center for Advancing Translational Sciences (NCATS), 2013)
About 50,000 (12%) of roughly 420,000 compounds were called active. Not shown: some 26% with an inconclusive outcome. Calls follow the shape of the dose curve; as a rule, active = well fitted inhibition curve with a large enough effect; inconclusive = small, poorly fitted or top-dose-only effect; inactive = flat fitted curve, though single readings scatter. Only a selection was taken, and actives are over-represented in it overall.

assay: qHTS for Inhibitors of human tyrosyl-DNA phosphodiesterase 1 (TDP1): qHTS in cells in presence of CPT; details: chicken DT40 Tdp1-/-;hTDP1 cells + 20 nM CPT, ATP luminescence, 48 h; series mostly up to 46.2 µM; activity change, negative = growth inhibition: at the top concentration; also: nearly all actives have a fitted effect of over 55% in size
How it was run: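 Chicken DT40 Tdp1-/- cells stably complemented with human TDP1 were seeded at 400 cells/well in medium containing 20 nM camptothecin, exposed to pin-transferred compounds, and grown at 37 °C for at least 48 hr. Viability was read as ATP luminescence.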
% is scaled to controls: 0 for no effect and ±100 for the full control effect; potency is read from the fitted curve at half-maximal effect.

Structure (SMILES)	activity change, negative = growth inhibition	Potency
Cc1ccc(NC(=O)Cn2c(C)csc2=O)cc1	5.41% (inactive)	
COC(=O)c1ccc(CSc2nnc(NC(C)C)s2)cc1	-10.7% (inactive)	
O=C(CN1C(=O)c2ccccc2C1=O)NCc1ccc(C(=O)O)cc1	0.562% (inactive)	
COc1ccc(C2=NOC(C(=O)NCc3ccco3)C2)cc1OC (centres undefined)		2.59 µM (active)
O=C(c1csnn1)N1CCC2(CC1)CN(c1ncccn1)C2	0.98% (inactive)	
O=C(N[C@@H](Cc1ccccc1)C(=O)OCc1ccccc1)c1nc[nH]c1C(=O)NC1CCNCC1	10.2% (inactive)	
Cc1cccc(C(=O)NNC(=O)CSc2nnc(C(C)C)n2C)c1	-15.2% (inactive)	
CCOC(=O)c1cc2cc3ccccc3cc2oc1=O	1.87% (inactive)	
O=C(CN1CCN(C(=O)c2ccco2)CC1)Nc1ccc(Cl)c(C(F)(F)F)c1		23.1 µM (active)
CC[C@]1(O)CC2CN(CCc3c([nH]c4ccccc34)[C@@](C(=O)OC)(c3cc4c(cc3OC)N(C=O)[C@H]3[C@@](O)(C(=O)OC)[C@H](OC(C)=O)[C@]5(CC)C=CCN6CC[C@]43[C@@H]65)C2)C1 (some centres undefined)		0.146 µM (active)
O=C(CCCCCNC(=O)c1ccccc1)N/N=C/c1ccccc1	-4.67% (inactive)	
CCC(=O)N1CCc2cc(Br)cc(S(=O)(=O)CCC(=O)N3CCN(c4ccc(F)cc4)CC3)c21		20.6 µM (active)
Cc1occc1C(=O)Nc1nnc(-c2ccncc2)s1	10.3% (inactive)	
CNC(=S)N/N=C/c1ccc(N2CCOCC2)s1		4.61 µM (active)
CCCCn1c(N)c(N(CCC(C)C)C(=O)CC2OC(=O)c3ccccc32)c(=O)[nH]c1=O (centres undefined)	-12.2% (inactive)	
Oc1ccc(/C=N/Nc2nc(-c3ccccc3F)nc3ccccc23)c(O)c1		5.8 µM (active)
COC(=O)[C@@]1(Sc2ccc(C)cc2)CC(=O)N(c2cccc(SC)c2)[C@@H]1c1ccccc1		18.4 µM (active)
CC(Cc1cccs1)NC(=O)NC1CCCCC1 (centres undefined)	-11.7% (inactive)	
Cc1ccc(NC(=O)C2CC2c2ccccc2)cc1 (centres undefined)	-15.6% (inactive)	
CN(C(=O)COC(=O)Cn1cnc2c1c(=O)n(C)c(=O)n2C)C1(C#N)CCCCC1	-11.2% (inactive)	
CC(C)(C)NC(=O)NC(=O)COC(=O)CCC1CCCCC1	-24.2% (inactive)	
Nc1ncc(-c2cc3ccccc3oc2=O)s1	-16.5% (inactive)	
O=C(CC12CC3CC(CC(C3)C1)C2)NCc1ccco1	-12.8% (inactive)	
CC(C)(C)C(=O)Nc1ccc(C(=O)N/N=C/c2ccccc2OC(=O)c2ccc(Cl)cc2Cl)cc1		14.6 µM (active)
Cc1ccc(-n2nnnc2CNC(=O)c2ccccc2C)cc1C		inactive

Structure (SMILES)	activity change, negative = growth inhibition	Potency
Cc1cc(C(=O)O)ccc1[N+](=O)[O-]	-11.6% (inactive)	
N#CC1=C(N)Oc2c(sc3ccccc23)C1c1ccco1 (centres undefined)		7.31 µM (active)
CC(C)Nc1nnc(SC(C)C(=O)N(C)C2CCCCC2)s1 (centres undefined)	-9.32% (inactive)	
OCc1ccc(OCCCOc2cccc3cccnc23)cc1	-17.3% (inactive)	
Cc1c(NC(=O)c2c([N+](=O)[O-])cnn2C)c(=O)n(-c2ccccc2)n1C	-1.75% (inactive)	
CC1CCCN(Cc2nc3c(c(=O)n(C)c(=O)n3C)n2CC(=O)c2ccccc2)C1 (centres undefined)		23.1 µM (active)
CC(C)Nc1nnc(SCC(=O)/C=C2\N(C)c3ccccc3C2(C)C)s1		16.4 µM (active)
Cc1cccc(N2CC(C(=O)Nc3ccccc3N3CCCC3)CC2=O)c1C (centres undefined)	9.32% (inactive)	
Cc1ccc(CNC(=O)C2CCCN2S(=O)(=O)c2ccc3c(c2)C(C)(C)C(=O)N3C)cc1 (centres undefined)	-4.08% (inactive)	
COCC1CCCN(C(=O)c2ccc3oc(C(C)C)nc3c2)C1 (centres undefined)	-8.78% (inactive)	
Cc1ccc2c(O)c(Cc3ccccc3)c(=O)[nH]c2n1	-7.61% (inactive)	
CCc1cnc2c(c1SCC(=O)N1CCC(C)CC1)c(=O)n(C)c(=O)n2C		20.6 µM (active)
Cc1ccn2cc(C(=O)NC3CCN(Cc4ccccc4)CC3)nc2c1	-22.4% (inactive)	
COc1ccc(CNC(=O)CCCn2nc(C)c([N+](=O)[O-])c2C)cc1	3.66% (inactive)	
Cc1nc(N2CCOCC2)c2c(C(=O)NCc3cccc(Cl)c3)c(C)oc2n1	-0.0309% (inactive)	
Cc1nn(C(C)(C)C)c(OC(=O)CC(C)C)c1S(=O)(=O)c1ccccc1	-23.6% (inactive)	
Cn1c(SCC(=O)N2CCCC2)nnc1-c1cccs1	-4.1% (inactive)	
CCc1nnc(NC(=O)C2CCN(C(=O)c3ccccc3C)CC2)s1	2.38% (inactive)	
COc1ccc(N2C(=O)C(O)C2c2ccc(C)cc2)cc1 (centres undefined)	-18.6% (inactive)	
C[C@@H](NC(=O)OC(C)(C)C)c1nnc(S(=O)(=O)Cc2ccccc2)o1		0.651 µM (active)
OCC1CCCN(c2nc3cc4c(cc3cc2CNCc2cccs2)OCO4)C1 (centres undefined)	3.65% [at 9.04 µM] (inactive)	
Cc1cc(C)cc(N(CCC#N)C(=O)CN2C(=O)NC3(CCCC3)C2=O)c1	-11.4% (inactive)	
COC(=O)CNC(=O)c1ccccc1F	-8.86% (inactive)	
CC(=O)c1sc(N/N=C/c2ccc(C(C)C)cc2)nc1C	-22.3% (inactive)	
CCCN(CCC)C(=O)C(Cc1ccccc1)NS(=O)(=O)c1ccc2c(c1)c(=O)n(C)c(=O)n2C (centres undefined)	-14% (inactive)	

Structure (SMILES)	activity change, negative = growth inhibition	Potency
CCOc1ccc(CCNC(=O)c2c(C)oc3ncn(C)c(=O)c23)cc1	-20.1% (inactive)	
CCOCCCN1C(=O)CN(C2CCCCC2)C(=O)C1c1ccc(OCC)c(OC)c1 (centres undefined)	-15.8% (inactive)	
COc1ccc(-c2nnc(SC(C)C(=O)NC3CC3)o2)cc1 (centres undefined)	-0.623% (inactive)	
NS(=O)(=O)c1ccc(CNC(=O)c2cc(S(=O)(=O)N3CCOCC3)ccc2N2CCCC2)cc1	-10.3% (inactive)	
COc1ccc(-n2c(=O)c(C)nc3cnc(N4CCOCC4)nc32)cc1	1.15% (inactive)	
Cc1cccc(-n2nc3c(c2NC(=O)c2ccc(Br)o2)CSC3)c1C	-18.8% (inactive)	
COc1ccc(C2NC(=S)NC3=C2CCc2ccccc23)cc1OC (centres undefined)	-8.49% (inactive)	
O=C(OCC(=O)N1CCOCC1)c1ccc2ccccc2c1	1.63% (inactive)	
CN(Cc1cn(Cc2ccc(C(F)(F)F)cc2)nn1)C1CN(Cc2cn(Cc3ccc(C(F)(F)F)cc3)nn2)S(=O)(=O)C1 (centres undefined)		6.51 µM (active)
O=C(Nc1cccc(NC(=O)c2cccc(F)c2)c1)c1ccccc1	-13.4% (inactive)	
O=C(c1ccc(C(F)(F)F)cc1)N1CCC(c2nc(-c3ccc(S(=O)(=O)N4CCCC4)cc3)no2)CC1		20.6 µM (active)
Cc1ccc(C(=O)N/C(=C\c2ccc(F)cc2)C(=O)NCCN2CCOCC2)cc1	2.67% (inactive)	
Cc1cc(O)ccc1-c1cnc2ccccc2n1	-26.9% (inactive)	
COc1ccc2[nH]c(C(=O)N/N=C/c3cc(OC)c(OC)c(OC)c3)cc2c1	-44.3% (inactive)	
O=C(O)CC(CC(=O)N1CCOCC1)c1ccccc1 (centres undefined)	3.43% (inactive)	
Cc1ccc(CNS(=O)(=O)CCNC(=O)c2ccccc2)cc1	4.69% (inactive)	
COc1ccc(CC(=O)Nc2nnc3n2CCS3)cc1OC	-12.5% (inactive)	
COc1ccccc1NC(=O)c1oc2ccccc2c1NC(=O)COc1ccccc1OC	-15.5% (inactive)	
O=C(Nc1ccc(NC(=O)c2cccs2)cc1)c1ccc2ccccc2c1	-3.7% (inactive)	
O=C(O)c1cccc(S(=O)(=O)N2CC=C(c3ccccc3)CC2)c1	7.01% (inactive)	
O=C1Nc2c(Br)cc(Br)cc2C1(O)N1CCOCC1 (centres undefined)		5.17 µM (active)
Cc1nc2ccc(S(=O)(=O)N(C)CC(=O)NC(C)c3ccccc3)cc2s1 (centres undefined)	-11.6% (inactive)	
CCOCCCNC(=O)c1ccc(CS(=O)(=O)c2cccc(C(F)(F)F)c2)o1	-0.971% (inactive)	
CC(C)(C)c1ccc(C(=O)NCC(c2ccco2)S(=O)(=O)c2ccc(F)cc2)cc1 (centres undefined)		20.6 µM (active)
COc1ccc(C(=O)OCC(=O)NCCCc2ccccc2)cc1OC	-4.58% (inactive)	

Structure (SMILES)	activity change, negative = growth inhibition	Potency
CC(C)(C)Nc1c(-c2cccs2)nc2ccccn12		inactive
CCOc1ccc(C)cc1S(=O)(=O)NC1CCCCCC1	-28.6% (inactive)	
COCCNC(=O)c1ccc(S(=O)(=O)c2ccc(Cl)cc2)c(NC(C)=O)c1	-7.56% (inactive)	
O=C(O)c1cc(S(=O)(=O)N(Cc2ccccc2)c2cccc(C(F)(F)F)c2)ccc1Cl	-1.49% (inactive)	
CSc1cccc(NC(=O)C2CCCN2S(=O)(=O)c2ccc3c(c2)CCC(=O)N3)c1 (centres undefined)	-21.6% (inactive)	
O=C(Cc1ccc(S(=O)(=O)N2CCOCC2)s1)NCCOc1ccccc1F	-23.9% (inactive)	
O=P(O)(O)C(O)c1ccc2ccccc2c1 (centres undefined)	0.0947% (inactive)	
COc1ccc(C(=O)NC2CCN(C(=S)Nc3ccccc3)CC2)cc1	-2.64% (inactive)	
CN(C(=O)c1cccc(OC2CCN(S(=O)(=O)N(C)C)CC2)c1)C1CCOC1 (centres undefined)	0.425% (inactive)	
CCCc1nnc(NC(=O)CCC(=O)NC2CC2)s1	16.2% (inactive)	
O=C(CCCCn1c(=O)[nH]c2ccccc2c1=O)NCc1ccc2c(c1)OCO2	-19.6% (inactive)	
CCOc1ccc(S(=O)(=O)NCc2ccc3c(c2)OCO3)cc1C	-0.545% (inactive)	
COC(=O)Cc1ccc(OCC(=O)NC2CCCC2)cc1	0.687% (inactive)	
CC(C)CCN1C(=O)c2ccc(C(=O)Nc3cccc(S(N)(=O)=O)c3)cc2C1=O	-22% (inactive)	
CC(NC(=O)c1ccc(S(=O)(=O)Nc2ccccc2)cc1)c1ccc(S(N)(=O)=O)cc1 (centres undefined)	-0.898% (inactive)	
CCCn1nc(NS(=O)(=O)c2ccc(F)cc2)c2cc3ccccc3nc21	-5.62% (inactive)	
OC[C@@H]1CN(C2CCCC2)C[C@H](n2cnc3c(NC4CCC4)ncnc32)O1	-0.382% (inactive)	
Cc1cc(N2CCOCC2)nc(-c2ccc(Br)cc2)n1	-12.4% (inactive)	
CCOC(=O)c1c(C)[nH]c2c1-c1ccccc1C(=O)C2=O		0.517 µM (active)
CCOC(=O)c1cccc(NS(=O)(=O)c2cn(C)c(C)n2)c1	-13.1% (inactive)	
CCOc1ccc(N2CC(C(=O)NCCN3C(=O)S/C(=C\c4cccnc4)C3=O)CC2=O)cc1 (centres undefined)	-15% (inactive)	
COCCn1c(=O)c(-c2ccc(OC)cc2)nc2cnc(Oc3cccc(Cl)c3)nc21	4.38% (inactive)	
COc1ccccc1N1CCN(C(=O)c2ccc(S(=O)(=O)N3CCCCC3)cc2)CC1		23.1 µM (active)
COc1ccc(NC(=O)CN(C)C(=O)c2ccc(COc3ccccc3)o2)cc1	-8.01% (inactive)	
